# PubChem BioAssay (EPA / NIEHS)
# Activity calls are given as the source filed them. How the source made its calls: active means hit-call score of the fitted dose curve at least 0.9, where 1 is the maximum; inactive means score below 0.9.
# Experiments:
# [1] = read-out: Monokine induced gamma interferon (MIG), CXCL9 (gene 4283); assay: BSK_hDFCGF_MIG: BioMAP Diversity Plus: hDFCGF Assay for Monokine induced gamma interferon (MIG) Biomarker Activity (AID 2283063); conditions: primary human foreskin fibroblasts; actives raise or lower the signal
# In short: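 Endpoint derived by bidirectional fitting relative to DMSO; MIG quantified via ELISA in primary human foreskin fibroblasts harvested 24 h after dosing.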
# [2] = read-out: Matrix Metallopeptidase 1 (MMP1), MMP1 (gene 4312); assay: BSK_hDFCGF_MMP1: BioMAP Diversity Plus: hDFCGF Assay for Matrix Metallopeptidase 1 (MMP1) Biomarker Activity (AID 2283064); conditions: primary human foreskin fibroblasts; actives raise or lower the signal
# In short: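 Human foreskin fibroblasts exposed to chemical for 24 h; MMP1 detected by ELISA, with DMSO as baseline for bidirectional fitting.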
# [3] = read-out: Vascular cell adhesion molecule 1 (VCAM1), VCAM1 (gene 7412); assay: BSK_hDFCGF_VCAM1: BioMAP Diversity Plus: hDFCGF Assay for Vascular cell adhesion molecule 1 (VCAM1) Biomarker Activity (AID 2283065); conditions: primary human foreskin fibroblasts; actives raise or lower the signal;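 on AC50: VCAM-1 protein level quantified by ELISA after 24 h chemical exposure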
# In short: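 Measured after 24 h chemical treatment of primary human skin fibroblasts, VCAM-1 was detected by ELISA and concentration-response analysed in both directions versus DMSO vehicle.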
# [4] = read-out: Plasminogen activator inhibitor-1 (PAI1), SERPINE1 (gene 5054); assay: BSK_hDFCGF_PAI1: BioMAP Diversity Plus: hDFCGF Assay for Plasminogen activator inhibitor-1 (PAI1) Biomarker Activity (AID 2283066); conditions: primary human foreskin fibroblasts; actives raise or lower the signal
# In short: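 PAI-1 levels in human dermal foreskin fibroblasts were quantified by ELISA 24 h after dosing, with gain or loss analysed against DMSO. Overt cytotoxicity was checked by sulforhodamine B total-protein staining in parallel cultures.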
# [5] = read-out: Intercellular Adhesion Molecule 1 (ICAM1), ICAM1 (gene 3383); assay: BSK_KF3CT_ICAM1: BioMAP Diversity Plus: KF3CT Assay for Intercellular Adhesion Molecule 1 (ICAM1) Biomarker Activity (AID 2283067); conditions: primary human keratinocytes with fibroblasts; actives raise or lower the signal
# In short: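 Bidirectional curve fitting against a DMSO baseline was applied to ICAM-1 ELISA signal from primary human skin co-cultures harvested 24 h after treatment, with SRB staining of parallel wells for overt cytotoxicity.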
# [6] = read-out: Interferon-gamma inducible Protein 10 (IP10), CXCL10 (gene 3627); assay: BSK_KF3CT_IP10: BioMAP Diversity Plus: KF3CT Assay for Interferon-gamma inducible Protein 10 (IP10) Biomarker Activity (AID 2283068); conditions: primary human keratinocytes with fibroblasts; actives raise or lower the signal
# In short: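 In a primary skin co-culture of keratinocytes and fibroblasts, IP-10 is quantified by ELISA at 24 h after dosing. SRB staining of parallel wells monitors overt toxicity. Curves are fitted both directions against DMSO.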
# [7] = BSK_KF3CT_SRB: Viability Assessment in the BioMAP Diversity Plus: KF3CT Assay (AID 2283069); conditions: primary human keratinocytes with fibroblasts;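 further: read 24 h after compound addition; fitted for both signal gain and loss against DMSO baseline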
# In short: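 Overt cytotoxicity is assessed as total protein by sulforhodamine B staining in parallel human skin co-cultures at 24 h after dosing. DMSO serves as negative control and baseline.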
# [8] = read-out: Interleukin-1 alpha (IL1a), IL1A (gene 3552); assay: BSK_KF3CT_IL1a: BioMAP Diversity Plus: KF3CT Assay for Interleukin-1 alpha (IL1a) Biomarker Activity (AID 2283070); conditions: primary human keratinocytes with fibroblasts; actives raise or lower the signal
# In short: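 Readout is IL-1a level by ELISA, compared bidirectionally with DMSO as baseline. Cells: human keratinocytes co-cultured with foreskin fibroblasts, harvested 24 h post-dose.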
# [9] = read-out: TIMP metallopeptidase inhibitor 2 (TIMP2), TIMP2 (gene 7077); assay: BSK_KF3CT_TIMP2: BioMAP Diversity Plus: KF3CT Assay for TIMP metallopeptidase inhibitor 2 (TIMP2) Biomarker Activity (AID 2283071); conditions: primary human keratinocytes with fibroblasts; actives raise or lower the signal
# In short: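 TIMP-2 measured by ELISA at 24 h in human keratinocyte/fibroblast primary co-cultures exposed to chemicals. Both increases and decreases were fitted against DMSO. Parallel cultures were stained with SRB for total protein as an overt-cytotoxicity check.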
# [10] = read-out: Transforming growth factor beta 1 (TGFb1), TGFB1 (gene 7040); assay: BSK_KF3CT_TGFb1: BioMAP Diversity Plus: KF3CT Assay for Transforming growth factor beta 1 (TGFb1) Biomarker Activity (AID 2283072); conditions: primary human keratinocytes with fibroblasts; actives raise or lower the signal
# In short: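 ELISA quantifies TGF-b1 at 24 h post-dose in a primary human skin co-culture of keratinocytes and fibroblasts, with gain or loss judged against DMSO. Parallel SRB total-protein staining flags overt cytotoxicity.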
SMILES,outcome [1],outcome [2],outcome [3],outcome [4],outcome [5],outcome [6],outcome [7],outcome [8],outcome [9],outcome [10],AC50 [1],AC50 [2],AC50 [3],AC50 [4],AC50 [5],AC50 [6],AC50 [7],AC50 [8],AC50 [9],AC50 [10]
CC(O)CC(C)(C)O (stereo not given),inactive,inactive,inactive,inactive,inactive,inactive,inactive,inactive,inactive,inactive,–,–,–,–,–,–,–,–,–,–
CC/C(=C(/CC)c1ccc(O)cc1)c1ccc(O)cc1,–,–,–,–,–,–,–,–,–,–,28.1 µM (active),28.6 µM (active),13.6 µM (active),20 µM (active),31.8 µM (active),17.7 µM (active),25.3 µM (active),28 µM (active),29.1 µM (active),5.87 µM (active)
CCN(Cc1cccnc1)C(=O)c1cccc(Cl)c1[C@]1(C)C(=O)N(Cc2ccc(OC)cc2OC)c2ccc(Cl)cc21,inactive,–,inactive,–,inactive,–,inactive,inactive,inactive,inactive,–,5.9 µM (active),–,9.31 µM (active),–,22.3 µM (active),–,–,–,–
CC(C)(O)c1ccc(CNC(=O)c2cccnc2Oc2ccc3nonc3c2)cc1,inactive,inactive,inactive,inactive,inactive,inactive,inactive,inactive,inactive,inactive,–,–,–,–,–,–,–,–,–,–
COCC(C)OCC(C)OCC(C)O (stereo not given),inactive,inactive,inactive,inactive,inactive,inactive,inactive,inactive,inactive,inactive,–,–,–,–,–,–,–,–,–,–
O=C1O[C@H]([C@@H](O)CO)C(O)=C1O,inactive,inactive,inactive,inactive,inactive,inactive,inactive,inactive,inactive,inactive,–,–,–,–,–,–,–,–,–,–
CC(C)(C)c1cc(/C=C2\SC(N)=NC2=O)cc(C(C)(C)C)c1O,–,–,–,–,inactive,–,–,inactive,–,–,14.2 µM (active),20 µM (active),15.6 µM (active),20 µM (active),–,9.94 µM (active),7.93 µM (active),–,11.5 µM (active),12.8 µM (active)
C[C@]12CC[C@@H]3c4ccc(O)cc4CC[C@H]3[C@@H]1CC[C@H]2O,inactive,inactive,–,inactive,inactive,inactive,inactive,inactive,inactive,inactive,–,–,15.4 µM (active),–,–,–,–,–,–,–
O=C(O)c1ccccc1C(=O)OCc1ccccc1,inactive,inactive,inactive,inactive,inactive,inactive,inactive,inactive,inactive,inactive,–,–,–,–,–,–,–,–,–,–
CCCCCCCCN(C)CCCCCCCC,inactive,inactive,inactive,inactive,inactive,inactive,inactive,inactive,inactive,inactive,–,–,–,–,–,–,–,–,–,–
Cc1ccc2oc(CN(Cc3ccccc3)C(=O)Nc3c(F)cc(F)cc3F)c(-c3ccc(Cl)cc3)c2c1,inactive,inactive,inactive,–,inactive,inactive,inactive,inactive,–,inactive,–,–,–,0.999 µM (active),–,–,–,–,26.4 µM (active),–
CCCCCCCCCCCC[N+](C)(C)C,–,–,–,–,inactive,–,–,–,–,–,30.6 µM (active),4.94 µM (active),15.4 µM (active),20 µM (active),–,36 µM (active),33.9 µM (active),32.5 µM (active),27.8 µM (active),26.6 µM (active)
CC(C)(c1cc(Br)c(O)c(Br)c1)c1cc(Br)c(O)c(Br)c1,–,–,–,–,–,–,–,–,–,–,7.65 µM (active),6.31 µM (active),5.94 µM (active),5.46 µM (active),4.85 µM (active),2.53 µM (active),5.11 µM (active),5.97 µM (active),4.6 µM (active),1.69 µM (active)
NC(=O)c1nc(-c2cccc(-c3cc(F)ccc3OCC(F)(F)C(F)(F)F)c2)n[nH]1,–,–,–,–,–,–,–,–,–,–,35 µM (active),39.5 µM (active),35.1 µM (active),32.8 µM (active),35.2 µM (active),39.3 µM (active),37 µM (active),41.2 µM (active),35 µM (active),36.1 µM (active)
CC1(C)NC(=O)N(c2ccc([N+](=O)[O-])c(C(F)(F)F)c2)C1=O,inactive,inactive,inactive,inactive,inactive,inactive,inactive,inactive,inactive,inactive,–,–,–,–,–,–,–,–,–,–
CCCCCCCCCCCCO,–,–,–,–,–,–,–,–,–,–,33.3 µM (active),31 µM (active),25.8 µM (active),29.7 µM (active),32.7 µM (active),37.7 µM (active),32.8 µM (active),30.6 µM (active),30 µM (active),30.9 µM (active)
OCCO,inactive,inactive,inactive,inactive,inactive,inactive,inactive,inactive,inactive,inactive,–,–,–,–,–,–,–,–,–,–
CN(C)c1ccc(C(=C2C=CC(=[N+](C)C)C=C2)c2ccc(N(C)C)cc2)cc1,–,–,–,–,–,–,–,–,–,–,5.26 µM (active),5.45 µM (active),3.25 µM (active),1.54 µM (active),10.8 µM (active),8.28 µM (active),5.24 µM (active),2.54 µM (active),1.29 µM (active),0.595 µM (active)
CCN(CC)C(=O)c1cc(S(=O)(=O)Cc2ccccc2)c(N2CCC(c3ccccc3)CC2)cc1N(CC)CCN(C)C,inactive,inactive,inactive,–,inactive,inactive,–,inactive,inactive,inactive,–,–,–,4.69 µM (active),–,–,28 µM (active),–,–,–
